# Experimental data as given in paper PMC8222333, “AsCas12a ultra nuclease facilitates the rapid generation of therapeutic cell medicines”.
# B1: GAAA (dsDNA)
# DNA 1: GCTATCTAGTGCTCAGTACGCACTGGAAAAGGAAACTTCTGGCAGGACCAGGTCATGAGATCGGAAGAGCACACGTCTGAACTCCAGTCA
# DNA 2: TGACTGGAGTTCAGACGTGTGCTCTTCCGATCTCATGACCTGGTCCTGCCAGAAGTTTCCTTTTCCAGTGCGTACTGAGCACTAGATAGC
# RNA: AAUUUCUACUCUUGUAGAUAGGAAACUUCUGGCAGGACC
# B2: GAAG (dsDNA)
# DNA 1: GCTATCTAGTGCTCAGTACGCACTGGAAGAGGAAACTTCTGGCAGGACCAGGTCATGAGATCGGAAGAGCACACGTCTGAACTCCAGTCA
# DNA 2: TGACTGGAGTTCAGACGTGTGCTCTTCCGATCTCATGACCTGGTCCTGCCAGAAGTTTCCTCTTCCAGTGCGTACTGAGCACTAGATAGC
# RNA: AAUUUCUACUCUUGUAGAUAGGAAACUUCUGGCAGGACC
# B3: GAGG (dsDNA)
# DNA 1: GCTATCTAGTGCTCAGTACGCACTGGAGGAGGAAACTTCTGGCAGGACCAGGTCATGAGATCGGAAGAGCACACGTCTGAACTCCAGTCA
# DNA 2: TGACTGGAGTTCAGACGTGTGCTCTTCCGATCTCATGACCTGGTCCTGCCAGAAGTTTCCTCCTCCAGTGCGTACTGAGCACTAGATAGC
# RNA: AAUUUCUACUCUUGUAGAUAGGAAACUUCUGGCAGGACC
# B4: GACG (dsDNA)
# DNA 1: GCTATCTAGTGCTCAGTACGCACTGGACGAGGAAACTTCTGGCAGGACCAGGTCATGAGATCGGAAGAGCACACGTCTGAACTCCAGTCA
# DNA 2: TGACTGGAGTTCAGACGTGTGCTCTTCCGATCTCATGACCTGGTCCTGCCAGAAGTTTCCTCGTCCAGTGCGTACTGAGCACTAGATAGC
# RNA: AAUUUCUACUCUUGUAGAUAGGAAACUUCUGGCAGGACC
# B5: GAGT (dsDNA)
# DNA 1: GCTATCTAGTGCTCAGTACGCACTGGAGTAGGAAACTTCTGGCAGGACCAGGTCATGAGATCGGAAGAGCACACGTCTGAACTCCAGTCA
# DNA 2: TGACTGGAGTTCAGACGTGTGCTCTTCCGATCTCATGACCTGGTCCTGCCAGAAGTTTCCTACTCCAGTGCGTACTGAGCACTAGATAGC
# RNA: AAUUUCUACUCUUGUAGAUAGGAAACUUCUGGCAGGACC
# B6: GAGC (dsDNA)
# DNA 1: GCTATCTAGTGCTCAGTACGCACTGGAGCAGGAAACTTCTGGCAGGACCAGGTCATGAGATCGGAAGAGCACACGTCTGAACTCCAGTCA
# DNA 2: TGACTGGAGTTCAGACGTGTGCTCTTCCGATCTCATGACCTGGTCCTGCCAGAAGTTTCCTGCTCCAGTGCGTACTGAGCACTAGATAGC
# RNA: AAUUUCUACUCUUGUAGAUAGGAAACUUCUGGCAGGACC
# B7: GACT (dsDNA)
# DNA 1: GCTATCTAGTGCTCAGTACGCACTGGACTAGGAAACTTCTGGCAGGACCAGGTCATGAGATCGGAAGAGCACACGTCTGAACTCCAGTCA
# DNA 2: TGACTGGAGTTCAGACGTGTGCTCTTCCGATCTCATGACCTGGTCCTGCCAGAAGTTTCCTAGTCCAGTGCGTACTGAGCACTAGATAGC
# RNA: AAUUUCUACUCUUGUAGAUAGGAAACUUCUGGCAGGACC
# B8: GCAC (dsDNA)
# DNA 1: GCTATCTAGTGCTCAGTACGCACTGGCACAGGAAACTTCTGGCAGGACCAGGTCATGAGATCGGAAGAGCACACGTCTGAACTCCAGTCA
# DNA 2: TGACTGGAGTTCAGACGTGTGCTCTTCCGATCTCATGACCTGGTCCTGCCAGAAGTTTCCTGTGCCAGTGCGTACTGAGCACTAGATAGC
# RNA: AAUUUCUACUCUUGUAGAUAGGAAACUUCUGGCAGGACC
# B9: GCAA (dsDNA)
# DNA 1: GCTATCTAGTGCTCAGTACGCACTGGCAAAGGAAACTTCTGGCAGGACCAGGTCATGAGATCGGAAGAGCACACGTCTGAACTCCAGTCA
# DNA 2: TGACTGGAGTTCAGACGTGTGCTCTTCCGATCTCATGACCTGGTCCTGCCAGAAGTTTCCTTTGCCAGTGCGTACTGAGCACTAGATAGC
# RNA: AAUUUCUACUCUUGUAGAUAGGAAACUUCUGGCAGGACC
# B10: GAAT (dsDNA)
# DNA 1: GCTATCTAGTGCTCAGTACGCACTGGAATAGGAAACTTCTGGCAGGACCAGGTCATGAGATCGGAAGAGCACACGTCTGAACTCCAGTCA
# DNA 2: TGACTGGAGTTCAGACGTGTGCTCTTCCGATCTCATGACCTGGTCCTGCCAGAAGTTTCCTATTCCAGTGCGTACTGAGCACTAGATAGC
# RNA: AAUUUCUACUCUUGUAGAUAGGAAACUUCUGGCAGGACC
# B11: GCCC (dsDNA)
# DNA 1: GCTATCTAGTGCTCAGTACGCACTGGCCCAGGAAACTTCTGGCAGGACCAGGTCATGAGATCGGAAGAGCACACGTCTGAACTCCAGTCA
# DNA 2: TGACTGGAGTTCAGACGTGTGCTCTTCCGATCTCATGACCTGGTCCTGCCAGAAGTTTCCTGGGCCAGTGCGTACTGAGCACTAGATAGC
# RNA: AAUUUCUACUCUUGUAGAUAGGAAACUUCUGGCAGGACC
# B12: GACA (dsDNA)
# DNA 1: GCTATCTAGTGCTCAGTACGCACTGGACAAGGAAACTTCTGGCAGGACCAGGTCATGAGATCGGAAGAGCACACGTCTGAACTCCAGTCA
# DNA 2: TGACTGGAGTTCAGACGTGTGCTCTTCCGATCTCATGACCTGGTCCTGCCAGAAGTTTCCTTGTCCAGTGCGTACTGAGCACTAGATAGC
# RNA: AAUUUCUACUCUUGUAGAUAGGAAACUUCUGGCAGGACC
# B13: GAAC (dsDNA)
# DNA 1: GCTATCTAGTGCTCAGTACGCACTGGAACAGGAAACTTCTGGCAGGACCAGGTCATGAGATCGGAAGAGCACACGTCTGAACTCCAGTCA
# DNA 2: TGACTGGAGTTCAGACGTGTGCTCTTCCGATCTCATGACCTGGTCCTGCCAGAAGTTTCCTGTTCCAGTGCGTACTGAGCACTAGATAGC
# RNA: AAUUUCUACUCUUGUAGAUAGGAAACUUCUGGCAGGACC
# B14: GCCG (dsDNA)
# DNA 1: GCTATCTAGTGCTCAGTACGCACTGGCCGAGGAAACTTCTGGCAGGACCAGGTCATGAGATCGGAAGAGCACACGTCTGAACTCCAGTCA
# DNA 2: TGACTGGAGTTCAGACGTGTGCTCTTCCGATCTCATGACCTGGTCCTGCCAGAAGTTTCCTCGGCCAGTGCGTACTGAGCACTAGATAGC
# RNA: AAUUUCUACUCUUGUAGAUAGGAAACUUCUGGCAGGACC
# B15: GCAG (dsDNA)
# DNA 1: GCTATCTAGTGCTCAGTACGCACTGGCAGAGGAAACTTCTGGCAGGACCAGGTCATGAGATCGGAAGAGCACACGTCTGAACTCCAGTCA
# DNA 2: TGACTGGAGTTCAGACGTGTGCTCTTCCGATCTCATGACCTGGTCCTGCCAGAAGTTTCCTCTGCCAGTGCGTACTGAGCACTAGATAGC
# RNA: AAUUUCUACUCUUGUAGAUAGGAAACUUCUGGCAGGACC
# B16: GCAT (dsDNA)
# DNA 1: GCTATCTAGTGCTCAGTACGCACTGGCATAGGAAACTTCTGGCAGGACCAGGTCATGAGATCGGAAGAGCACACGTCTGAACTCCAGTCA
# DNA 2: TGACTGGAGTTCAGACGTGTGCTCTTCCGATCTCATGACCTGGTCCTGCCAGAAGTTTCCTATGCCAGTGCGTACTGAGCACTAGATAGC
# RNA: AAUUUCUACUCUUGUAGAUAGGAAACUUCUGGCAGGACC
# B17: GACC (dsDNA)
# DNA 1: GCTATCTAGTGCTCAGTACGCACTGGACCAGGAAACTTCTGGCAGGACCAGGTCATGAGATCGGAAGAGCACACGTCTGAACTCCAGTCA
# DNA 2: TGACTGGAGTTCAGACGTGTGCTCTTCCGATCTCATGACCTGGTCCTGCCAGAAGTTTCCTGGTCCAGTGCGTACTGAGCACTAGATAGC
# RNA: AAUUUCUACUCUUGUAGAUAGGAAACUUCUGGCAGGACC
# Legend:
# Experiment in all cases: Spec-seq (native PAGE EMSA with sequencing of bound and unbound); 25 mM Tris-HCl pH 7.4, 150 mM KCl, 5 mM MgCl2, 10% glycerol, 1 mM DTT, 40 ng/uL salmon sperm DNA; 400 nM Cas12a, 480 nM crRNA, 50 nM library, 37 C 1 h; native PAGE at room temperature; high values mean tight binding
# Conditions in all cases: protein: recombinant
# dAsCas12a S542R = dAsCas12a S542R (Acidaminococcus sp., UniProt U2UMQ6 1-1307, S542R;D908A;E993A;D1235A)
# d-enCas12a = d-enCas12a (Acidaminococcus sp., UniProt U2UMQ6 1-1307, E174R;S542R;K548R;D908A;E993A;D1235A)
# d-enCas12a-Ultra = d-enCas12a-Ultra (Acidaminococcus sp., UniProt U2UMQ6 1-1307, E174R;S542R;K548R;M537R;F870L;D908A;E993A;D1235A)
# 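Also: relative affinity from the bound to unbound sequence frequency ratio in Spec-seq.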
Binder,binding signal (dAsCas12a S542R),binding signal (d-enCas12a),binding signal (d-enCas12a-Ultra)
B1,-8.7 lnKA,-5.87 lnKA,-3.36 lnKA
B2,-8.23 lnKA,-5.82 lnKA,-3.51 lnKA
B3,-8.75 lnKA,-5.9 lnKA,-3.51 lnKA
B4,-8.56 lnKA,-5.57 lnKA,-2.93 lnKA
B5,-8.58 lnKA,-5.78 lnKA,-3.48 lnKA
B6,-8.89 lnKA,-5.66 lnKA,-3.45 lnKA
B7,-8.65 lnKA,-5.63 lnKA,-3.01 lnKA
B8,-8.62 lnKA,-5.82 lnKA,-3.32 lnKA
B9,-8.78 lnKA,-5.83 lnKA,-3.42 lnKA
B10,-8.54 lnKA,-5.79 lnKA,-3.39 lnKA
B11,-5 lnKA,-2.96 lnKA,-0.56 lnKA
B12,-8.67 lnKA,-4.44 lnKA,-1.74 lnKA
B13,-8.59 lnKA,-5.9 lnKA,-3.33 lnKA
B14,-6.59 lnKA,-5.48 lnKA,-1.86 lnKA
B15,-8.35 lnKA,-6.02 lnKA,-3.32 lnKA
B16,-8.69 lnKA,-5.86 lnKA,-3.45 lnKA
B17,-8.46 lnKA,-3.91 lnKA,-1.34 lnKA
